PLAP act: human PLAP activation; purified PLAP enzyme, luminescent substrate read-out; stronger effect = higher value; AID 696; activation fold at 20 µM; actives 1.2% (n = 96,000); in the data active = activation fold above about 2
Target sequence (P05187 whole entry, looked up): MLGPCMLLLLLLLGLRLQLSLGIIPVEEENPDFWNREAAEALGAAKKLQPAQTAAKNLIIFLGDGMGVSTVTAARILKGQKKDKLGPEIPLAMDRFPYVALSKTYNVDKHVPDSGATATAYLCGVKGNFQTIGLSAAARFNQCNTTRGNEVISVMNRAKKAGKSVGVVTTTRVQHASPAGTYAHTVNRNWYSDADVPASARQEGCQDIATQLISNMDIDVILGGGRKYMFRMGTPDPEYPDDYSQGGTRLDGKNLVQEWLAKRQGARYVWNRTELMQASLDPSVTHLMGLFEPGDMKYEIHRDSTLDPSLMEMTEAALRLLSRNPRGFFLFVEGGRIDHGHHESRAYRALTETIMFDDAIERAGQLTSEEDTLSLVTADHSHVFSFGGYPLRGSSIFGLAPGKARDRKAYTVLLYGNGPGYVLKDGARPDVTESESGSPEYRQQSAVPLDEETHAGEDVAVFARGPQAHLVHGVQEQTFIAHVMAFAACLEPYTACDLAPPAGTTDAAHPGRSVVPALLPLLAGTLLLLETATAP
M1 antagonist: antagonists of rat M1 muscarinic receptor; P08482; CHO-M1 cells, Fluo-4 calcium, ACh EC80 antagonist mode; stronger effect = lower value; B-score at 10 µM; actives 3.4% (n = 64,000); AID 628;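 active = calcium fluorescence response, raw or row-and-column corrected B-score, differing from the plate sample mean either way at a set confidence level, mostly lower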
Cav3 T inh: inhibitors of human Cav3.2 T-type calcium channel | B-score at 10 µM | actives 4% (n = 100,000) | Cav3.2-expressing cells, Fluo-4 calcium fluorescence FDSS; stronger effect = lower value | AID 449739;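 active = single-dose well whose peak fluorescence ratio is a statistical outlier from its plate by either plate-standardised score or position-corrected B-score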
HER2 expr 66K: inhibitors of human Her2 kinase expression | P04626 | SKBR-3 HER2 protein level, AlphaScreen, 18-24 h; stronger effect = lower value | HER2 level % of control, % at 10 µM | actives 0.69% (n = 65,000) | AID 645;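 active = HER2 level under 5% of the carrier-only control; inconclusive = no clear call, values can overlap the other calls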;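 also: 100% = DMSO carrier and 0% = 500 nM PU-H71 HSP90 inhibitor; lower value means stronger loss of Her2 protein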
M1 ag: agonists of M1 muscarinic receptor | CHO-M1 cells, Fluo-4 calcium fluorescence, agonist mode; stronger effect = higher value | actives 3% (n = 64,000) | AID 626 | B-score at 10 µM;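 active = fluorescence rise, raw or as B-score row- and column-corrected plate score, outside the 99.7% band of its plate's samples, either direction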
M1 agonist conf: rat M1 muscarinic agonism, confirmation; shares compounds with M1 ag; CHO-M1 cells, Fluo-4 calcium fluorescence, agonist mode; actives lie on both sides; fluorescence change (max-min) at 10 µM; actives 19% (n = 1,700); AID 1488;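 active = fluorescence change differs from the solvent-only DMSO control mean at a set confidence level in both duplicate runs; inconclusive = differs from solvent-only control mean in just one of two runs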;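 also: an EC20 dose of acetylcholine follows compound addition during the same imaging run; raw fluorescence intensity difference in instrument units with no normalization to controls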
M4 ag counter: activates rat M4 receptor in counter-screen for M1 agonists; AID 1741; shares compounds with M1 ag; actives 9% (n = 1,700); fluorescence change (max-min) at 10 µM; CHO M4/Gqi5 cells, Fluo-4 calcium fluorescence, agonist mode; actives lie on both sides;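 active = fluorescence change differing from the plate's solvent-only control wells at 99.7% confidence in both duplicates, whether higher or lower; inconclusive = differs from solvent controls in only one of two duplicates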
* marks the source's active call; other numbers are inactive results; ? = inconclusive; / = no result given. Compounds with a hit are over-represented: about 7.9% of the library has one in this group of screens.

SMILES	PLAP act	M1 antagonist	Cav3 T inh	HER2 expr 66K	M1 ag	M1 agonist conf	M4 ag counter
COc1ccc(S(=O)(=O)N(CCN2CCOCC2)Cc2cc(OC)ccc2OC)cc1	1.7	-0.072	-0.47	78	-0.068	/	/
COc1ccccc1N1CCN(C(=O)CSc2nc3ccccc3c(=O)n2CC2CCCO2)CC1 (centres undefined)	1.5	-2.6	/	91	9.7*	-1.5	-6.2
CC(C)c1nc2oc3c(NCC4CCCO4)ncnc3c2c2c1COC(C)(C)C2 (centres undefined)	1.3	-0.059	/	97	4.5*	-26	-42
CCOC(=O)N1CCN(C(=O)c2ccc3c(=O)n(Cc4ccccc4)c(=S)[nH]c3c2)CC1	1.3	-0.78	-2.8	126	4.6*	?	?
COc1cccc(N2CCN(c3ncnc4c3[nH]c3ccccc34)CC2C)c1 (centres undefined)	/	-3.4*	-5.9*	6	11*	?	-52
CNC(=O)c1cc2cc(OC)ccc2oc1=N	0.7	0.36	-0.49	122	0.97	/	/
O=C1c2ccccc2-c2onc3ccc(NCCCn4ccnc4)c1c23	1.5	-11*	-1.2	87	97*	9	272
O=C(Nc1ccc2c(c1)OCO2)c1cccc(F)c1	0.9	0.18	-0.028	93	0.38	/	/
O=C(Nc1cccc(Cl)c1)c1ccc(-n2cncn2)c([N+](=O)[O-])c1	0.8	/	-0.49	/	/	/	/
CCn1c(SCC(=O)c2cc(C)n(CC3CCCO3)c2C)nc2ccccc21 (centres undefined)	1.7	0.033	-1.9	100	5.3*	?	-44
CC(C)(C)NC(=O)CSC(=Nc1ccc(F)cc1)NC#N	1	/	0.27	/	/	/	/
C=CCOc1ccc(CNn2c(C)n[nH]c2=S)cc1OC	1	/	0.37	/	/	/	/
O=C(CSCc1ccc(Cl)cc1)Nc1ccc2c(c1)OCCO2	1	/	-3	/	/	/	/
CCOc1ccc(-c2onc(C(F)(F)F)c2-c2cscn2)c(O)c1	1	/	-1.5	/	/	/	/
Cc1c(S(=O)(=O)N2CCN(c3cccc(C(F)(F)F)c3)CC2)c(=O)n(C)c(=O)n1C	1.3	-0.035	-0.62	99	-0.4	/	/
COCc1nc2ccccc2n1CCCOc1ccccc1	1.7	-0.13	-1.1	101	-1.8	/	/
CCOC(=O)C1CCCN(C(=O)c2cc(Nc3ccc(OC)c(OC)c3)nc3ccccc23)C1 (centres undefined)	1.4	-0.82	-0.83	68	8.3*	-19	?
O=S(=O)(c1ccc(Oc2ncnc3scc(-c4ccccc4)c23)cc1)N1CCOCC1	1.7	-0.44	-2.9	117	7*	?	?
O=C(NCCc1ccccc1)c1ccc(Cl)nc1	/	/	-0.12	/	/	/	/
CS(=O)(=O)Nc1nc2n(n1)C(c1ccccc1)C=C(c1ccc(Br)cc1)N2 (centres undefined)	1.5	/	/	/	/	/	/
CCCCCc1ccc(CC(=O)Nn2c(C)nc3ccccc3c2=O)cc1	1.5	/	-3.6	/	/	/	/
CCOC(=O)C1CCCN(C/C(O)=C(\C#N)c2nc(-c3ccc(Cl)cc3)cs2)C1 (centres undefined)	1.5	0.14	-0.88	35	21*	?	-29
OCCCn1c(C(CO)Nc2nc(-c3ccc(Cl)cc3)cs2)nc2ccccc21 (centres undefined)	/	/	-0.65	/	/	/	/
CCOC(=O)N1C(=O)c2cc(OC)ccc2S1(=O)=O	1.1	-0.00031	0.63	85	3.2*	?	?
CCOC(=O)c1c(C)oc2c1c(C=NCC1CCCO1)c(O)c1ccccc12 (centres undefined)	0.9	0.3	/	79	2.9*	-16	6.4
SMILES	PLAP act	M1 antagonist	Cav3 T inh	HER2 expr 66K	M1 ag	M1 agonist conf	M4 ag counter
Cc1ccc2c(c1)[nH]c1c(N3CCN(Cc4ccccc4)CC3)ncnc12	1	-3.1*	-4.9*	31	3.9*	-13	?
COc1ccccc1CN(C(=O)Cc1cccs1)C(C(=O)NC1CCCC1)c1ccncc1 (centres undefined)	1.4	/	-0.39	/	/	/	/
CCCCOC(=O)C1=C(C)Nc2ncnn2C1c1cc(OC)c(OC)cc1OC (centres undefined)	1.2	0.6	0.52	80	1.1	/	/
CCOC(=O)c1cc2c(=O)n3cccc(C)c3nc2n(Cc2ccco2)c1=NC(=O)c1cccnc1	1.5	-0.9	-0.27	88	40*	180*	44
COCn1c(COc2ccc3ccccc3c2)nc2ccccc21	/	/	-5.3*	/	/	/	/
COc1ccc(N=c2oc3c(OC)cccc3cc2C(=O)NCc2ccco2)cc1OC	1.1	0.31	-1.9	62	15*	18	-1.8
COc1ccc(-c2noc(CCC(=O)Nc3ccc4c(c3)OCCO4)n2)cc1	0.7	-2*	-0.33	76	3.7*	20	-11
CCOC(=O)CC1(CC(=O)OCC)NC(=O)c2c(C)sc(C(=O)OCC)c2N1	1.6	0.03	0.7	89	-0.74	/	/
Cc1csc(NC(=O)CSc2nnc(-c3ccoc3C)n2Cc2ccco2)n1	1.4	/	-0.87	50	/	/	/
CNC(=O)c1cc2ccc(OC)cc2oc1=O	0.9	-2.3*	-0.22	101	3.8*	132*	93
Brc1cccc(-c2nnc(SCc3nc4ccccc4[nH]3)o2)c1	1	-1.3	/	76	-0.41	/	/
CSc1nsc(SCC(=O)N2CCCc3ccccc32)n1	0.6	-0.44	-3.6	114	0.3	/	/
C1=C(CCNc2ncnc3nc[nH]c23)CCCC1	1.8	-0.6	/	95	2.7*	?	-25
COc1ccccc1NC(=O)c1ccccc1-c1nc(-c2ccccc2OC)no1	1.5	-1.4	-2.6	99	7.3*	-29*	-50
COc1ccccc1OCCNC(=O)c1ccccc1C	0.7	-0.1	0.42	75	-0.083	/	/
Cc1cc2c(c(=O)o1)C1(C(=O)N(CC(=O)O)c3ccccc31)C(C#N)=C(N)O2 (centres undefined)	1	-0.11	-1.4	88	18*	60*	54
COc1cccc(C2=CC(c3ccc(C)cc3)n3ncnc3N2)c1 (centres undefined)	1.3	-1.1	-2.9	117	8*	165*	?
CCCCNC(=O)c1ccc2nc(-c3ccco3)c(-c3ccco3)nc2c1	1.1	-0.57	/	77	10*	9.4	?
Cc1ccc2c(c1)[nH]c1c(=O)n(CCN3CCCCC3)cnc12	1.1	0.063	/	47	0.34	/	/
CSc1nc(SCCO)c2sc3nc(-c4ccco4)c4c(c3c2n1)CC(C)(C)OC4	1.4	/	/	/	/	/	/
CCOc1ccc(C2C(C#N)=C(N)Oc3n[nH]c(C)c32)cc1OC(=O)C1CC1 (centres undefined)	1.3	1.2	0.14	70	4.6*	1.2	-19
COc1ccc(-n2nnnc2SCC(=O)c2ccc(O)c(O)c2)cc1	0.4	-0.0092	0.77	115	11*	-7.3	-54

Assay outcomes deposited in PubChem BioAssay by several laboratories.
